# Laboratory results reported in the supplement of paper PMC10681739.
# Molecular target: T1, ETS1 (UniProt P14921)
# T1 sequence: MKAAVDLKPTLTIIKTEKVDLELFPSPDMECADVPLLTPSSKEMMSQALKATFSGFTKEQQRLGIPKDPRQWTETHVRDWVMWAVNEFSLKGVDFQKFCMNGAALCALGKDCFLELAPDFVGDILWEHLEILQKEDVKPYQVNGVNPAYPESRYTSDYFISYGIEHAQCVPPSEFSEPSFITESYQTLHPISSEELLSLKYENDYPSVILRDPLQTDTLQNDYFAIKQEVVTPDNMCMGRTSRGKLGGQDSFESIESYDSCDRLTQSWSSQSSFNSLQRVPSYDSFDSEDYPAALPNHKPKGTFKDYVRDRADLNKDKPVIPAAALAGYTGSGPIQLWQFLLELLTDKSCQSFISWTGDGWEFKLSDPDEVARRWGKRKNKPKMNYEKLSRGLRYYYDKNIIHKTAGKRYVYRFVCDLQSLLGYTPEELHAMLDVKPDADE
# Assay: ETS1 binding intensity (PBM fluorescence), ETS1 alone (arbitrary fluorescence units); higher = stronger binding
# Conditions: ETS1 concentration 1 nM; RUNX1 concentration 0 nM
row,Sequence,ETS1 binding intensity
1,TCCAGGATGTGCTGAACCTCCAGAAACCACCGGCTT,436
2,GCGCCCCGTCCTTCCGCAGCCCAACCGCCTCTTCCC,476
3,GGTGCCAAGGGCAGAGGATGTGGTGAGGTGTGGAGG,999
4,ATCAAAGAACGGATATTGCTGTGACACCGCGGGGAC,1380
5,AAGGACCGACCCGTTTTCCGCCCGCAGCGGAGCTTG,439
6,AAAACCTTGTTGAAAGGATGTGGCTTAGCGAGAGGT,1140
7,GCTACGGGTTCCCCGGATGGAGCCGCAGTCCGGCCG,858
8,AGCACGTCCCCCTTCTTCCTCCCGCAGAGGGCCTGC,454
9,CCTCCTGGGAACTTCCTGCGGGGGCCGAAGCTGAAG,640
10,TGCCCCCTCCCCCTTCCGCTGTGGCCACCGGCTTTG,764
11,GCTATCCCCGCCCCTTCCTGTGGGCTGGCGCCCGAT,482
12,GGGGCCCCGGATGCACTGAGCGGCTGCGGCGCGGCT,613
13,CTTCCTTCCCTTCCTTCTGCTCCCTCCCACAGCCGC,519
14,CACTCCCCCATTCCGGCTGCAGGTTGAGGTTTGGAA,517
15,GGAGTGAGGAGGAAGCGGAGGCGAGACCGCGCTCAA,464
